Compounds with a hit are over-represented: about 18% of the library has one in this group of screens.
Gal4-VP16 FLuc: inhibits Gal4-VP16 luciferase reporter, ROR gamma counter-screen; Drosophila S2 Gal4-VP16 UAS-luciferase, luminescence, 20 h; Potency, µM (top dose mostly 53.6 µM), for the others: at the top dose activity, negative = inhibition, usual class: inhibitors; actives 3.5% (n = 310,000);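 also: Gal4-VP16 expression switched on by copper sulfate through the metallothionein promoter; potency is read from the fitted curve at half-maximal effect; nearly all actives have a fitted effect of over 50% in size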
LDHA block: blocks human lactate dehydrogenase A; actives 0.15% (n = 480,000); activity change, % (values are at about 110 or 230 µM); purified LDHA, NADH/diaphorase-resazurin fluorescence; stronger effect = lower value; in the data active = activity change below about -30%; inconclusive = mostly about -25% to -30%;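 also: plate controls were DMSO wells for no effect and wells without enzyme for full effect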
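Enzyme activity of human lactate dehydrogenase 5 (2 nM; 0.06 mM NADH, 0.2 mM pyruvate, 5 min, RT) is measured via a resazurin/diaphorase fluorescence readout of residual NADH.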
IL1B secr inh: inhibitors of inflammasome signaling (IL-1 beta secretion); THP-1 LPS/ATP IL-1B secretion, AlphaLISA, 16 h; stronger effect = lower value; actives 4.7% (n = 360,000); activity change, % at 57.5 µM; in the data active = activity change below about -50%; inconclusive = mostly about -30% to -49%
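Secreted IL-1B measured by AlphaLISA bead assay after 16 h compound exposure of THP-1 cells; compounds (final up to 57.5 uM) added 1 h before LPS (250 ng/mL) and ATP (1.25 mM) stimulation; lower signal means less secretion.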
RORg inh: inhibitors of mouse ROR gamma transcriptional activity. P51450. Drosophila S2 Gal4-RORgamma UAS-luciferase reporter, 20 h. Potency, µM (highest dose often 53.6 µM), for inactives: top-dose activity change, negative = inhibition, hits mostly inhibitors. actives 5.4% (n = 310,000). AID 2551; also: potency is read from the fitted curve at half-maximal effect; nearly all actives have a fitted effect of over 60% in size
Target sequence (P51450 whole entry, looked up, the tested form may be a part): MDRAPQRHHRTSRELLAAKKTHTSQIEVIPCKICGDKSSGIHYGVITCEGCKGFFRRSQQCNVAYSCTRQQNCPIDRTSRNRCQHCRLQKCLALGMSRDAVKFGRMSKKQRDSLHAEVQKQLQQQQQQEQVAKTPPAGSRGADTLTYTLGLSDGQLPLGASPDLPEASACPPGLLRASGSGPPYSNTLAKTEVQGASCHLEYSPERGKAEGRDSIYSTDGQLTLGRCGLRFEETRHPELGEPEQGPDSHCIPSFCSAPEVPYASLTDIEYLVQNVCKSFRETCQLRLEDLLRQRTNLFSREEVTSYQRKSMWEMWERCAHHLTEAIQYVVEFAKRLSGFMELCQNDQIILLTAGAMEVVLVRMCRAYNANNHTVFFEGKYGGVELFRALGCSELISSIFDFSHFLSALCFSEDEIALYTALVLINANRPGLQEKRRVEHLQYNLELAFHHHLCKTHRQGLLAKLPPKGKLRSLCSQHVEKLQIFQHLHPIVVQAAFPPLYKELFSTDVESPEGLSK
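Read-out: Photinus luciferase luminescence; inhibitors lower reporter signal. Insect Schneider cells with Gal4-ROR gamma fusion under metallothionein promoter, UAS reporter; 700 uM final copper sulfate induction, 20 hr, ambient temperature.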
TDP1 cell CPT: DT40-hTDP1 cell growth loss with CPT | actives 12% (n = 420,000) | Potency, µM (doses to about 46.2 µM), inactives show at the top dose activity change, negative = growth inhibition, usual class: inhibitors | AID 686979 | chicken DT40 Tdp1-/-;hTDP1 cells + 20 nM CPT, ATP luminescence, 48 h; also: potency is read from the fitted curve at half-maximal effect; nearly all actives have a fitted effect of over 55% in size
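Chicken DT40 Tdp1-/- cells stably complemented with human TDP1 were seeded at 400 cells/well in medium containing 20 nM camptothecin, exposed to pin-transferred compounds, and grown at 37 °C for at least 48 hr. Viability was read as ATP luminescence.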
TDP1 cell noCPT: qHTS for Inhibitors of human tyrosyl-DNA phosphodiesterase 1 (TDP1): qHTS in cells in absence of CPT; DT40 Tdp1-/- hTDP1 cells, no CPT, ATP luminescence, 48 h; Potency, µM (top dose mostly 46.2 µM), without a hit: at the highest dose activity change, negative = growth inhibition, most hits filed as inhibitors; actives 15% (n = 420,000); AID 686978, 2013; also: potency is read from the fitted curve at half-maximal effect; nearly all actives have a fitted effect of over 55% in size
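Chicken DT40 Tdp1-/- cells stably complemented with human TDP1 were seeded at 400 cells/well with DMSO in place of 20 nM camptothecin. After compound pinning, cells grew at least 48 hr at 37 °C; viability read by CellTiter-Glo luminescence.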
Starred values were filed as active, the others as inactive; ? = inconclusive; · = not tested or not shown. Unless noted, calls follow the shape of the dose curve; as a rule, active = well fitted curve in the direction sought with a large enough effect; inconclusive = small, poorly fitted or top-dose-only effect, or another doubt; inactive = no such curve, though single readings can be large; an effect the other way counts as inactive or inconclusive. Unless noted, % is scaled to controls: 0 for no effect and ±100 for the full control effect.

SMILES | Gal4-VP16 FLuc | LDHA block | IL1B secr inh | RORg inh | TDP1 cell CPT | TDP1 cell noCPT
NS(=O)(=O)c1ccc(CCNC(=O)c2ccc[nH]c2=S)cc1 | 11µM* | -5 | 36 | ? | 22% | -2%
O=C(c1ccc(F)cc1)N(Cc1ccco1)C1CC1 | · | 0 | · | · | · | ·
CCOC(=O)c1cnc2cc(Cl)c(OC)cc2c1Nc1ccc(Br)cc1C | · | 13 | · | · | -21% | -21%
CCN(C(=O)CSc1nccn1C)c1cccc2ccccc12 | · | -1 | 58 | · | 21µM* | 10µM*
CCCC(=O)C1=C(c2ccc(C)c(C)c2)N(C(=O)CCC)n2c(CC)nnc2S1 | · | 1 | · | · | ? | 23µM*
Cc1ccc2c(c1)c1c3n2CCN(C(=O)C2CC2)C3CCC1 (stereo not drawn) | 24% | 4 | -11 | 11% | ? | ?
Cc1cc(NC(=O)c2cccnc2)cc(-c2nc3cc(C(C)C)ccc3o2)c1O | · | 0 | · | · | · | ·
Cc1ccc(-c2cc(C(=O)N3CCN(CC(=O)N4CCOCC4)CC3)c3ccccc3n2)cc1 | · | 6 | · | · | · | ·
Cc1ccc(/C=C2\CCc3ccccc3C2=O)o1 | · | 40 | · | · | · | ·
CCOC(=O)NCc1ccc2[nH]c(C)cc2c1 | -1% | 7 | -17 | -16% | 7% | -44%
CCN(CC)c1nc2ccccc2nc1C(=O)Nc1ccc(OC)cc1 | · | -1 | · | · | · | ·
CCOc1ccc(-c2cc(C(=O)N/N=C/c3cccnc3)c3ccccc3n2)cc1 | ? | 0 | 23 | ? | 2.3µM* | 1.8µM*
N#Cc1ccc(/C=C/C(=O)c2ccc3c(c2)CCO3)cc1 | · | 6 | · | · | · | ·
COc1ccc(C2C(=O)N(C3CCC(C)CC3)CC(=O)N2CCc2ccccc2)cc1OC (stereo not drawn) | · | -5 | · | · | ? | ?
COc1ccc(CN2CCN(C(=S)Nc3ccccc3)CC2CCO)cc1OC (stereo not drawn) | · | 5 | · | · | · | ·
N#CC1=C2SCC(O)(c3ccccc3)N2C(=O)CC1c1cccs1 (stereo not drawn) | ? | 4 | ? | ? | 1.2µM* | 1µM*
O=C(CN1CCN(c2nccs2)CC1)NCc1ccccc1F | · | 1 | · | · | · | ·
O=C(COc1ccc(Br)cc1)N1CCOCC1 | -27% | -5 | -7 | -10% | -11% | -16%
CC(CC(=O)Nc1ccc2c(c1)c(=O)n(C)n2-c1ccccc1)c1ccccc1 (stereo not drawn) | · | -3 | 73 | · | 5.2µM* | 5.2µM*
O=C(NC(=S)Nc1cccc(CO)c1)c1ccc(-c2ccccc2)cc1 | 2.8µM* | -2 | -10 | 1.6µM* | 23µM* | 13µM*
Cc1ccc(S(=O)(=O)Nc2cccc(-c3cn4cccc(C)c4n3)c2)cc1 | · | -2 | · | · | ? | ?
Cc1ccc(-c2cc(C(F)F)n3nc(C)c(Br)c3n2)cc1 | · | -34* | · | · | · | ·
CC12CCC(C(=O)N(CSC(=S)N/N=C\c3ccccc3O)C1=O)C2(C)C (stereo not drawn) | ? | 0 | 99 | ? | ? | 15µM*
CCn1ccnc1CN(C)Cc1cn(-c2ccc(C)cc2)nc1-c1cccc(C)c1 | 10µM* | 11 | -249* | 1.6µM* | ? | -108%
O=C(NCC(c1cccs1)N1CCCCC1)c1cc2ccccc2oc1=O (stereo not drawn) | · | -1 | · | · | · | ·
SMILES | Gal4-VP16 FLuc | LDHA block | IL1B secr inh | RORg inh | TDP1 cell CPT | TDP1 cell noCPT
Cc1cc(C)nc(NC(=O)c2ccc([N+](=O)[O-])o2)n1 | -13% | 9 | 0 | -34% | ? | 13µM*
N=c1c(C(=O)NC2CCCCC2)cc2c(=O)n3ccccc3nc2n1CC1CCCO1 (stereo not drawn) | 4% | -4 | 25 | 14% | 4% | ?
C[C@@H]1CCC(=O)N(CC[C@H](Sc2ccccc2)c2ccccc2)CC1 | 20% | 2 | 0 | 33% | 13µM* | 13µM*
CCc1cc(C(=O)N2CCCC(C(=O)c3ccc(OC)c(F)c3)C2)n(C)n1 (stereo not drawn) | -2% | -8 | 35 | -44% | ? | ?
CN(C)CCCNC(=O)c1cc2cc(F)ccc2[nH]1 | · | 3 | · | · | · | ·
CC(C)(C)c1ccc(/C=N/OCC(=O)NCc2ccc(F)cc2)cc1 | -27% | 1 | -69* | ? | ? | 16µM*
CCOC(=O)c1ccc(Oc2nc(NC(C)(C)C)nc(N(C)C)n2)cc1 | -3% | -5 | -15 | -5% | 13µM* | 21µM*
Cc1ccc(CNC(=O)Cc2ccc(-n3cccc3)cc2)cc1 | 2% | -3 | -13 | -3% | 1.3µM* | 0.82µM*
O=C(NCCCn1ccnc1)c1ccccc1NS(=O)(=O)c1ccc(F)c(F)c1 | -15% | -7 | -2 | 0% | 16µM* | ?
O=S(=O)(NCC1CCCO1)c1ccc(S(=O)(=O)N(Cc2ccccc2F)C2CCCCC2)cc1 (stereo not drawn) | · | -9 | -8 | · | 13µM* | ?
CCOc1ccc(C(=O)Nc2cnc3ccccc3c2)cc1OC | · | 8 | · | · | · | ·
O=C(/C(=C\c1ccccc1)c1nc2ccccc2[nH]1)c1ccc(Cl)cc1 | ? | -6 | -100* | ? | 7.3µM* | 6.5µM*
Oc1ccccc1N=N/C(=N/Nc1ccccc1O)c1ccccc1 | · | 0 | 22 | · | ? | ?
C/C(Cl)=C\Cc1c(C)nc2c(C)cccc2c1Cl | · | 10 | · | · | · | ·
COc1ccc(OCc2nc3ccc(S(=O)(=O)Nc4ccccc4Cl)cc3[nH]2)cc1 | -10% | 1 | -51* | ? | ? | ?
Cc1cccc(C(=O)N2CCN(c3oc(-c4cccs4)nc3C#N)CC2)c1 | · | -4 | · | · | · | ·
CCCCn1c(NC(=O)c2ccco2)c(S(=O)(=O)c2ccc(C)cc2)c2nc3ccccc3nc21 | -3% | 4 | 0 | ? | ? | ?
Cc1oc(-c2cccs2)nc1C(=O)NCC(C)N1CCOCC1 (stereo not drawn) | · | -13 | · | · | · | ·
N#Cc1c(-c2ccccc2)cc(-c2ccccc2)nc1SCC(=O)Nc1ccc(Cl)cc1 | · | -7 | · | · | -2% | -20%
COc1cccc(CNC(=O)C(=O)c2c[nH]c3ccccc23)c1 | · | -1 | · | · | · | ·
OC(c1ccccc1)(c1ccccc1)C1CCN(CCCOc2ccc3c(c2)CCCC3)CC1 | · | 7 | -115* | · | 4.1µM* | 5.2µM*
CCc1ccc(C(=O)CC2(O)C(=O)N(CCc3ccccc3)c3ccc(Cl)cc32)cc1 (stereo not drawn) | · | 6 | · | · | 18µM* | 16µM*
Cc1cccc(NC(=O)CN(C)C(=O)Cc2cccc(C(F)(F)F)c2)c1C | · | 4 | · | · | · | ·
Cc1cccn2cc(COc3ccccc3C(=O)O)nc12 | · | -8 | · | · | · | ·
O=C(O)CCn1c(C2CCCCC2)nc2ccccc21 | 3% | -6 | 4 | 4% | 0% | 6%
CN(C)c1ccc(/C=C/c2cccc3cc4ccccc4nc23)cc1 | · | -4 | · | · | 0.1µM* | 0.13µM*

From PubChem
